Shown are actives, neighbours in structure and some others; about 3.7% of the full set was active somewhere.
HTT ATP protect = cytoprotection in Huntington HTT-Q103 PC12 cell model; 230,000 compounds, 0.14% hits; AID 1471; Potency, µM (titrated, usually from 56.4 µM), actives largely listed as activators; PC12 HTT-Q103 induced, cytoprotection, ATP luminescence, 40 h; also: nearly all actives have a fitted effect of over 45% in size
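PC12 cells with ecdysone-inducible HTT exon 1 Q103-GFP, induced with 100 nM tebufenozide and co-treated with library compounds in a dose series (1536-well, 1500 cells/well). Cytoprotection read as ATP content by ATPlite luminescence.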
Tau ThT inhib = inhibitors of human tau fibril formation, thioflavin T binding | 270,000 compounds, 2.1% hits | P10636 | Potency, µM (top dose mostly 57.4 µM), actives largely listed as inhibitors | recombinant tau K18 P301L, heparin-induced fibrillization, ThT fluorescence; also: nearly all actives have a fitted effect of over 55% in size
Target sequence (P10636 561-689 P618L limits assumed): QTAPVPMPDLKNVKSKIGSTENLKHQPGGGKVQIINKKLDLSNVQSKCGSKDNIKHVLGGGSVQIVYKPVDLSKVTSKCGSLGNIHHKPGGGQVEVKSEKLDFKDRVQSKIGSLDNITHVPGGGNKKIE
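In this qHTS, human K18 P301L tau is incubated with compound and heparin for 6 hr at 37 C, and Thioflavin T fluorescence then reports fibril load.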
Tau fluor cs = counter-screen for tau fibril formation inhibitors. tau K18 P301L (four-repeat tau fragment) Alexa594 fluorescence, heparin fibrillization. Potency, µM (doses to about 57.7 µM). 280,000 compounds, 0.93% hits; also: nearly all actives have a fitted effect of over 55% in size
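Human K18 P301L tau (15 uM unlabeled plus 0.24 uM Alexa 594-labeled, final) in 100 mM sodium acetate pH 7 was mixed with compound and 20 uM heparin and incubated 6 hr at 37 C.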
HttQ103 aggreg = reduces HttQ103-GFP aggregates in PC12 cells. PC12 HttQ103-GFP aggregates, Acumen cytometry, 40 h. Potency, µM (series often up to 46.1 µM), actives largely listed as inhibitors. 220,000 compounds, 1.1% hits. AID 1688; also: nearly all actives have a fitted effect of over 60% in size
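PC12 cells with ecdysone-inducible HTT exon1 Q103-GFP, induced by 100 nM tebufenozide, given compounds in a concentration series. GFP aggregates (1–25 um, 6 SD above background) counted in lysates by laser-scanning cytometry, 488 nm excitation.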
Tau FP inhib = inhibitors of human tau fibril formation | P10636 | K18 P301L tau heparin fibrillization, Alexa594 FP, 6 h | Potency, µM (doses to about 57.7 µM), hits mostly inhibitors | 280,000 compounds, 0.39% hits; also: nearly all actives have a fitted effect of over 55% in size
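Human tau K18 […] P301L fragment, 15 uM unlabeled plus 0.24 uM Alexa 594-labeled tau (final), with compound and 20 uM heparin in 100 mM sodium acetate pH 7; 6 hr at 37 C, then Alexa 594 FP read.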
Hits are given with their value; 0 = inactive; ? = inconclusive; - = no result given; ! = not active in a repeat; [ ] = dose if it differs, or a comment. Calls follow the shape of the dose curve; as a rule, active = well fitted curve in the direction sought with a large enough effect; inconclusive = small, poorly fitted or top-dose-only effect, or another doubt; inactive = no such curve, though single readings can be large; an effect the other way counts as inactive or inconclusive.

SMILES	HTT ATP protect	Tau ThT inhib	Tau fluor cs	HttQ103 aggreg	Tau FP inhib
CC1CCCCC12NC(=S)N(c1ccccc1)N2 (stereo unspecified)	0[10 µM]	25µM	0	0[9.22 µM]	?
COc1ccc(NC(=O)Nc2cccs2)cc1Cl	0	?	10µM[quencher]	0	?
Cc1nc2ccc(NC(=O)c3cccc(C(F)(F)F)c3)cc2o1	0[10 µM]	0	0	0	0
CCc1nnc(N/N=C/c2ccc(N3CCC(C)CC3)c([N+](=O)[O-])c2)n1N	0[10 µM]	13µM	?	0	0
CC(C)C(=O)N(c1ccc2oc(=O)sc2c1)S(=O)(=O)c1ccccc1	?	?	0	0[9.22 µM]	0
O=C(Cc1ccc(-c2ccccc2)cc1)NCCS(=O)(=O)N1CCN(c2ccccc2F)CC1	-	0	0	-	0
Fc1ccc(-c2cnn3c(-c4cccs4)ccnc23)cc1	0	1.4µM	0	0	0
COc1cccc(-c2cncnc2N(C)Cc2ccco2)c1	0	-	-	-	-
Cn1c(=O)oc2cc(S(=O)(=O)N3CCCC(C(=O)N4CC=C(c5ccccc5)CC4)C3)ccc21 (stereo unspecified)	0	0	0	11µM	0
Nc1c(C(=O)NCC2CCCO2)sc2nc3c(c(-c4ccco4)c12)CC/C3=C\c1ccco1 (stereo unspecified)	0[10 µM]	16µM	?	0	?
COC(=O)[C@@H]1[C@@H](O)[C@]2(O)c3ccccc3O[C@]2(c2ccccc2)[C@H]1c1ccccc1	0[10 µM]	0[11.5 µM]	0[11.6 µM]	-	0[11.6 µM]
Cc1ccc(C(=O)N/C(=C\c2ccc(-c3ccc(Br)cc3)o2)C(=O)NCCCN(C)C)cc1	0[10 µM]	0	0	?	0
COc1ccc(NC(=O)c2cccnc2Nc2ccc(OC)cc2)cc1	0	?	14.1µM[quencher]	0	?
O=C(Nc1nccs1)C(=O)c1c[nH]c2ccccc12	0	?	0	0	0
O=C(OCC(=O)N1CCCc2ccccc21)c1cncc(Br)c1	0[10 µM]	?	0	0	0
CC1=CC(C)(C)N(C(=O)c2ccccc2)c2ccc(C)cc21	0	0	0	0	0
COc1ccc(NC(=O)Nc2nc3ccccc3s2)cc1	0[10 µM]	?	8.9µM[quencher]	0[9.22 µM]	?
COc1ccc(-n2c3c(cc(C(=O)Nc4cccc(C)n4)c2=O)C(=O)CC(C)(C)C3)cc1	-	0	0	-	0
O=C(Nc1cccc(Br)c1)Nc1nc2c(s1)CCCCCC2	-	0	3.5µM[quencher]	-	?
O=S(=O)(NCC(Nc1ccc(Cl)cc1)c1ccccc1)c1ccccc1 (stereo unspecified)	0[10 µM]	0	8.91µM[quencher]	0	0
CCOC(=O)c1ccc(-n2c(CCC(=O)O)ccc2-c2ccc(Br)cc2)cc1	-	?	0	-	0
Cn1c(=N)n(CC(=O)O)c2ccccc21	0	0	0	5.6µM	0
CC(C)(C)c1ccc(NC(=O)Nc2ccc(OCC(=O)N3CCOCC3)cc2)cc1	0	0	20µM[quencher]	0	0
Cc1coc2cc3oc(=O)c(CCC(=O)NCc4ccc(Cl)cc4)c(C)c3cc12	-	0	0	-	0
Cc1cc(C(=O)CC#N)c(C)n1-c1ccc(OC(F)F)cc1	0[10 µM]	0	0	8.9µM	0
SMILES	HTT ATP protect	Tau ThT inhib	Tau fluor cs	HttQ103 aggreg	Tau FP inhib
CCc1ccc(-n2nc3cc(C)c(NC(=O)c4cc(Cl)ccc4OC)cc3n2)cc1	-	0	0	-	0
COc1ccccc1NC(=O)c1cc2ccc(O)cc2o/c1=N\O	0	7.1µM	?	0	0
Cc1cc(C)n(C(=O)/C(C#N)=N/Nc2cc(Cl)cc(Cl)c2)n1	0	?	?	13µM	0
CC1CCN(CCCNC(=O)c2cc(Sc3ccc(F)cc3)nc3ccccc23)CC1	-	0	0	-	0
O=C(Cc1cccs1)N1CCN(c2ccc(F)cc2)CC1	0[10 µM]	0	0	0	0
COc1ccc(OC)c(NC(=O)c2c(NCc3ccc(C)o3)sc3c2CCC(C)C3)c1 (stereo unspecified)	-	?	?	-	0
Cc1ccc(N2C(=O)CS(=O)(=O)C23C(=O)N(Cc2ccccc2F)c2ccccc23)cc1Cl (stereo unspecified)	-	0	0	-	0
COc1ccc(/C=N/Nc2nc(=O)[nH]nc2C)cc1[N+](=O)[O-]	0[10 µM]	?	0	0	0
O=C1c2ccsc2SCCN1Cc1c(Cl)cccc1Cl	0[10 µM]	0	0	22µM	0
COc1ccc(NC(=O)Nc2nnc(-c3ccccc3SCc3ccccc3)s2)cc1	0[10 µM]	0	3.5µM[quencher]	0	?
OC[C@H]1NC[C@H](O)[C@@H](O)[C@H]1O	0	0	0	-	0
O=C(/C=C/c1ccc(O)cc1)c1ccc(NC2=C(N3CCCCC3)C(=O)c3ccccc3C2=O)cc1	0	7.9µM	13µM[quencher]	0	?
COC(=O)CCCC1=CC2=CC(=O)C(C)(OC(=O)CCc3ccccc3)C(=O)C2=CO1 (stereo unspecified)	0	25µM!	?	0[9.22 µM]	?
Cc1nc2ccc(-c3nc4ccc(N)cc4[nH]3)cc2[nH]1	0[10 µM]	16µM	?	0[9.22 µM]	0
Cn1cc(C(=O)NCCc2ccc(Cl)cc2)c(=O)c2cc(S(=O)(=O)N3CCOCC3)ccc21	-	0	0	-	0
Cc1cccc(C)c1OC[C@@H](N)C(C)C	0[1.9 µM]	-	-	-	-
COc1ccccc1NC(=O)Nc1ccc(Cl)c(S(=O)(=O)Nc2ccccc2OC)c1	0[10 µM]	0	3.2µM[quencher]	?	28µM
N#Cc1cc(N)ccc1Sc1ccc(Cl)cc1	0	0	15.8µM[quencher]	0	0
Cc1cc(C)c2nc(SC3CCOC3=O)cc(C)c2c1 (stereo unspecified)	0[10 µM]	0	0	0	0
Nc1[nH]n2c(=O)cc(-c3ccccc3)nc2c1N=Nc1ccccc1	0	5µM	?	3.2µM	0
O=C(/C=C/c1ccc2c(c1)OCO2)c1cccs1	0[1.9 µM]	?	0	-	0
Cc1cc(C)c(-c2cc([C@H](C)O/N=C\[C@@H](C)[C@H](OCc3ccccc3)C(C)C)on2)c(C)c1	0[10 µM]	0[11.5 µM]	0[11.6 µM]	-	0[11.6 µM]
O=C(Oc1cc2oc(=O)cc(-c3ccccc3)c2cc1Cl)C1CCCCC1	0	0	0	7.1µM	0
COC(=O)CCCC1=CC2=CC(=O)C(C)(OC(=O)c3cccs3)C(=O)C2=CN1C(CO)CO (stereo unspecified)	0[10 µM]	0[11.5 µM]	0[11.6 µM]	-	0[11.6 µM]
O=C1OC(c2ccccc2)=C/C1=C/c1cccs1	0[10 µM]	3.2µM	?	0	?
SMILES	HTT ATP protect	Tau ThT inhib	Tau fluor cs	HttQ103 aggreg	Tau FP inhib
CCCc1cc(=O)[nH]c(SCC(=O)NC)n1	0	0	0	0	0
COc1ccc(CCNC(=S)N2CCC(Cc3ccccc3)CC2)cc1OC	0	?	0	22µM	0
Cc1cc(/C=C2\C(=N)N3C(SCc4ccccc4)=NSC3=NC2=O)c(C)n1Cc1ccccc1	0	0	0	0	0
COc1ccccc1NC(=O)Cn1c(=O)n(-c2ccc(C)cc2)c(=O)c2c1cnn2C	-	0	0	-	0
NS(=O)(=O)c1ccc(N=Nc2c(-c3ccccc3)[nH]n(-c3nc(-c4ccccc4)cs3)c2=O)cc1	0[10 µM]	1.8µM	8.9µM[quencher]	5.6µM	?
O=C1c2ccccc2C(=O)c2c(NCCCN(CCO)CCO)cccc21	0	14µM	?	?	0
COc1ccc(Cn2c(SCc3ccc(C(=O)NCc4cccs4)cc3)nc3ccncc32)cc1	-	0	0	-	0

Compound activity as filed in PubChem BioAssay.
